Screening data as filed in PubChem.
PLK1 PBD inh: blocks phosphopeptide binding to human PLK1 polo-box domain; P53350; Potency, µM, without a hit: max response, negative = inhibition, hits mostly inhibitors; 360,000 tested, 2.8% active; Plk1 PBD binding of FITC phosphopeptide, fluorescence polarization; AID 720504; also: series mostly up to about 57 µM; % is scaled to controls: 0 for no effect and ±100 for the full control effect; nearly all actives have a fitted effect of over 65% in size
VDR inhibitor: inhibitors of human vitamin D receptor; Potency, µM, for the others: max response, negative = inhibition, usual class: inhibitors; VDR-SRC2-3 peptide fluorescence polarization, 2 h; P11473; 400,000 tested, 0.93% active; also: % is scaled to controls: 0 for no effect and ±100 for the full control effect
Target sequence (P11473 whole entry, looked up): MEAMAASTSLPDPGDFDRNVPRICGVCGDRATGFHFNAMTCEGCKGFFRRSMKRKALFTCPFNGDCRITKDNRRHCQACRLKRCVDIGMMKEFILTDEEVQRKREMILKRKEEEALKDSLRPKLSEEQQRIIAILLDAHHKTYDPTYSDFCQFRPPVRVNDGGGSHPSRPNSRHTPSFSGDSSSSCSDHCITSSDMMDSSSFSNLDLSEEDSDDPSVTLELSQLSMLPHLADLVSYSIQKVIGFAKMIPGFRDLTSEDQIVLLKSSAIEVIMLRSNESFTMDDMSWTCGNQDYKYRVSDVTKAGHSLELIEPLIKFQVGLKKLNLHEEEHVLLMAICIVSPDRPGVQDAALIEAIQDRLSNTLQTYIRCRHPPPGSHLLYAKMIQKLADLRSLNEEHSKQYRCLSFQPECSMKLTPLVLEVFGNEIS
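Fluorescence polarization assay measuring small-molecule disruption of VDR binding to the coregulator peptide SRC2-3. Compounds were pin-transferred (23 nl) into the reagent mix and incubated 2 h at room temperature before reading.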
TSG101-PTAP inh: blocks PTAP/TSG101 interaction to inhibit HIV-1 budding | Fluorescence polarization, FITC-PTAP peptide / Tsg101 binding | 340,000 tested, under 10 active | Potency, µM (highest dose often 115 µM), without a hit: at the top dose activity change, negative = inhibition, actives largely listed as inhibitors | Q99816 | AID 493005; active = well fitted inhibition curve with a large enough effect in the main read-out, with a control signal flat, not every such curve was filed as active; inconclusive = small, poorly fitted or top-dose-only effect, or effect the other way, or a change in a side signal; inactive = no such curve, though single readings can be large or run the other way; also: % of control where 0% means no effect
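Compounds were pin-transferred onto Tsg101 binding domain (10 uM final) in HEPES pH 7.5 buffer, then FITC-PTAP peptide was added at 50 nM final. After 20 min at RT, polarization reported peptide displacement across a qHTS concentration series.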
USP1-UAF1 inh: USP1/UAF1 (human) deubiquitinase inhibition; O94782; Potency, µM (top dose mostly 57.1 µM), for inactives: at the top dose activity change, negative = inhibition, hits mostly inhibitors; recombinant USP1/UAF1, Ub-Rhodamine cleavage fluorescence; 390,000 tested, 0.23% active; AID 743255; also: % is scaled to controls: 0 for no effect and ±100 for the full control effect; nearly all actives have a fitted effect of over 60% in size
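Step one: compound is pinned into 1nM USP1/UAF1 in HEPES pH 7.8 buffer with TCEP. Step two: 15 min room-temperature incubation. Step three: Ub-Rho (150nM final) starts cleavage, tracked by fluorescence over six one-minute reads.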
GCN5L2 inh: GCN5L2 (KAT2A) acetyltransferase inhibition; Q92830; GCN5L2 HAT assay, ThioGlo1 CoA-SH fluorescence; Potency, µM (top dose mostly 58.9 µM), without a hit: top-dose activity change, negative = inhibition, most hits filed as inhibitors; 390,000 tested, 0.21% active; AID 504327; also: % is scaled to controls: 0 for no effect and ±100 for the full control effect
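Free CoA generated was detected with ThioGlo1 (50uM) fluorescence at Ex340nm/Em540nm, read immediately and after 20 min at room temperature. Enzyme, 20 nM in HEPES pH 7.5 buffer, saw compounds 15 min before adding 75uM H3(1-25) peptide and 70uM acetyl-CoA.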
TbPYK confirm: Trypanosoma brucei pyruvate kinase inhibition, cherry-pick confirmation; Potency, µM (doses to about 76.9 µM), for inactives: at the top dose activity change, negative = inhibition, usual class: inhibitors; 890 tested, 67% active; recombinant TbPYK, Kinase-Glo ATP luminescence; shares compounds with PLK1 PBD inh; also: % is scaled to controls: 0 for no effect and ±100 for the full control effect; nearly all actives have a fitted effect of over 70% in size
TbPYK orthogonal: inhibits T. brucei pyruvate kinase in orthogonal ADP-Glo assay. shares compounds with PLK1 PBD inh. recombinant TbPYK, ADP-Glo luminescence, 60 min. Potency, µM (doses to about 76.9 µM), for the others: at the top dose activity change, negative = inhibition, usual class: inhibitors. 890 tested, 62% active; also: % is scaled to controls: 0 for no effect and ±100 for the full control effect; nearly all actives have a fitted effect of over 75% in size
An asterisk follows results filed as active. A selection: hits, their analogues and other compounds. The true share with any hit is near 3%. Unless noted, calls follow the shape of the dose curve; as a rule, active = well fitted curve in the direction sought with a large enough effect; inconclusive = small, poorly fitted or top-dose-only effect, or another doubt; inactive = no such curve, though single readings can be large; an effect the other way counts as inactive or inconclusive. Potency is read from the fitted curve at half-maximal effect.

Screening CCOc1ccc2nc(N(Cc3cccnc3)C(=O)c3ccc4c(c3)OCCO4)sc2c1 returned VDR inhibitor 10%, USP1-UAF1 inh inconclusive and GCN5L2 inh -14%.
For CCOC(=O)c1c(C)oc2nc(C)nc(NCCc3ccc(C)cc3)c12 the results were VDR inhibitor 6%, USP1-UAF1 inh -1% and GCN5L2 inh -7%.
For Cc1ccc(-n2ncc3c(N4CCN(C)CC4)ncnc32)cc1 the results were VDR inhibitor 6%, USP1-UAF1 inh -1% and GCN5L2 inh -9%.
Screening O=c1cc(NCc2ccccc2)[nH]c(=O)[nH]1 returned PLK1 PBD inh 5%, VDR inhibitor -2%, TSG101-PTAP inh 2%, USP1-UAF1 inh -7%, TbPYK confirm inconclusive and TbPYK orthogonal inconclusive.
`C=CCn1c(SCc2ccc(C#N)cc2)nnc1-c1cccc(Cl)c1` gave PLK1 PBD inh -4%, VDR inhibitor -6%, TSG101-PTAP inh -8%, USP1-UAF1 inh -16% and GCN5L2 inh -9%.
For COc1ccc(NC(=O)c2nc(S(=O)(=O)Cc3ccc(C)cc3)ncc2Cl)cc1 the results were VDR inhibitor inconclusive, USP1-UAF1 inh -17% and GCN5L2 inh 2%.
`COc1cccc(C(=O)CSc2nnc(CNS(C)(=O)=O)n2-c2ccc(C)cc2)c1` gave PLK1 PBD inh -19%, VDR inhibitor inconclusive, TSG101-PTAP inh -1%, USP1-UAF1 inh -10%, GCN5L2 inh 2%, TbPYK confirm inconclusive and TbPYK orthogonal 28µM*.
Screening O=C1C=CC(=O)N1c1cccc(-c2ccccc2)c1 returned PLK1 PBD inh 2.7µM*, VDR inhibitor 45µM*, TSG101-PTAP inh 3%, USP1-UAF1 inh -14%, GCN5L2 inh -18%, TbPYK confirm 4µM* and TbPYK orthogonal 7.9µM*.
`N#Cc1cccc(N=c2ssnc2Cl)c1` gave PLK1 PBD inh 1.7µM*, VDR inhibitor inconclusive, TSG101-PTAP inh 54%, USP1-UAF1 inh inconclusive, GCN5L2 inh 6.3µM*, TbPYK confirm 8.9µM* and TbPYK orthogonal 7.1µM*.
COCCNC(=O)C1(C(F)(F)F)C/C(=C/CCO)CCCO1 (stereo unspecified) was read as VDR inhibitor -3%.
`COc1cnn(-c2ccccc2)c(=O)c1SCc1ccc(Cl)cc1Cl` gave PLK1 PBD inh inconclusive, VDR inhibitor 24%, TSG101-PTAP inh -2%, USP1-UAF1 inh -12% and GCN5L2 inh 27%.
CCc1ccc(C2CC(=O)N3CN(c4ccccc4)CSC3=C2C#N)cc1 (stereo unspecified) was read as PLK1 PBD inh 21µM*, VDR inhibitor 16µM*, TSG101-PTAP inh -1%, USP1-UAF1 inh -20%, GCN5L2 inh inconclusive, TbPYK confirm 3.5µM* and TbPYK orthogonal 4µM*.
`O=C1CCCCCCC1Sc1ccccc1[N+](=O)[O-]` (stereo unspecified) gave PLK1 PBD inh inconclusive, VDR inhibitor -14%, TSG101-PTAP inh -5%, USP1-UAF1 inh -12%, GCN5L2 inh -4%, TbPYK confirm 13µM* and TbPYK orthogonal inconclusive.
For CN(C)c1ccc(Nc2ncnc3c2c(-c2ccccc2)cn3-c2cccc(Cl)c2)cc1 the results were VDR inhibitor 4%, USP1-UAF1 inh 12% and GCN5L2 inh -15%.
